Test results published in PubChem BioAssay (NCI).
“And” between values parts separate entries of the source, which are not always exact repeats. Equal values may be shown once. About 79,000 compounds went through this panel and 15% of them were active in at least one assay; those are over-represented in the sample as a whole. Some compounds were tested as several samples or in several runs, with calls that do not always agree. The source made the active and inactive calls. No stated cut-off is given here; in the data, active means growth inhibition above about 70%; inactive means the rest.

Tests used:
[1] = NCI Yeast Anticancer Drug Screen. Data for the rad52 strain (AID 147);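 further: 0% = growth of vehicle-treated control cultures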; settings: S. cerevisiae rad52 mutant growth inhibition, stronger effect = higher value
In short: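 Screen used a yeast mutant impaired in DNA repair. After compound exposure, growth was measured. Values reflect inhibition compared with vehicle-treated cells.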

[2] = NCI Yeast Anticancer Drug Screen. Data for the wt1 strain (AID 149);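 further: 0% = growth of vehicle-treated wt1 cultures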; settings: S. cerevisiae wt1 strain (SPY 50644) growth inhibition, stronger effect = higher value
In short: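 Using yeast strain wt1, compound-induced growth inhibition was determined against vehicle-treated cultures.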

[3] = NCI Yeast Anticancer Drug Screen. Data for the rad50EPP+ strain (AID 151);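 further: 0% = growth of vehicle-treated control cultures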; settings: S. cerevisiae rad50 mutant strain, stronger effect = higher value
In short: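 Exposing the rad50EPP+ strain to each compound, growth was compared with vehicle-only cultures to give inhibition.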

[4] = NCI Yeast Anticancer Drug Screen. Data for the mgt1 strain (AID 153); settings: S. cerevisiae mgt1 mutant growth inhibition, stronger effect = higher value
In short: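 Genetically defined yeast (mgt1) treated with compound; inhibition of growth expressed against vehicle-treated controls.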

[5] = NCI Yeast Anticancer Drug Screen. Data for the rad50 strain (AID 155);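 further: 0% = growth of vehicle-only cultures of the same strain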; settings: S. cerevisiae rad50 strain growth inhibition, stronger effect = higher value
In short: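 Relative growth inhibition (compound vs vehicle) was measured in yeast with a defined repair-gene alteration.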

[6] = NCI Yeast Anticancer Drug Screen. Data for the mec2-1 strain (AID 157); settings: S. cerevisiae mec2-1 strain, stronger effect = higher value
In short: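 Readout is yeast growth inhibition, normalised to vehicle-treated controls, in the mec2-1 strain exposed to compound.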

[7] = NCI Yeast Anticancer Drug Screen. Data for the rad14 strain (AID 159);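 further: 0% = growth of vehicle-treated control cultures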; settings: S. cerevisiae rad14 strain growth inhibition, stronger effect = higher value
In short: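 Screen for anticancer potential: a yeast strain altered in DNA damage repair is grown with compound, and reduced growth is quantified against vehicle controls.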

[8] = NCI Yeast Anticancer Drug Screen. Data for the sgs1 mgt1 strain (AID 161);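 further: 0% = growth of cultures given vehicle only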; settings: S. cerevisiae sgs1 mgt1 strain, stronger effect = higher value
In short: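 Yeast cells carrying a defined DNA-repair defect were exposed to test compounds. Growth inhibition was measured relative to vehicle-treated controls.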

[9] = NCI Yeast Anticancer Drug Screen. Data for the CLN2oe strain (AID 163);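 further: 0% = growth of vehicle-only control cultures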; settings: S. cerevisiae CLN2oe strain, stronger effect = higher value
In short: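 Values reflect how much compound exposure reduced yeast growth, referenced to vehicle-exposed cells. Assay organism is a strain with a defined genetic change affecting cell-cycle control.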

[10] = NCI Yeast Anticancer Drug Screen. Data for the cln2 rad14 strain (AID 165);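 further: 0% = growth equal to vehicle treated cultures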; settings: S. cerevisiae cln2 rad14 strain, stronger effect = higher value
In short: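 Relative to vehicle controls, growth inhibition of compound-treated cln2 rad14 yeast was recorded.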

[11] = NCI Yeast Anticancer Drug Screen. Data for the bub3 strain (AID 167); settings: S. cerevisiae bub3 mutant strain, stronger effect = higher value
In short: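 Screening used yeast with an engineered genetic alteration affecting cell cycle control. Compound-exposed cultures were compared with vehicle cultures, and reduced growth was taken as inhibition.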

[12] = NCI Yeast Anticancer Drug Screen. Data for the wt2 strain (AID 169);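 further: 0% = growth of vehicle-treated yeast cultures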; settings: S. cerevisiae wt2 strain growth inhibition, stronger effect = higher value
In short: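 Values express reduction in yeast growth under compound treatment, referenced to vehicle-treated cells.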

[13] = NCI Yeast Anticancer Drug Screen. Data for the mlh1 strain (AID 171);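 further: 0% = growth of vehicle-treated control cultures of the same strain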; settings: S. cerevisiae mlh1 strain growth inhibition, stronger effect = higher value
In short: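 Steps: expose the defined-mutant yeast strain to compound; expose a parallel culture to vehicle; measure growth; express compound effect as inhibition relative to the vehicle culture.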

[14] = NCI Yeast Anticancer Drug Screen. Data for the mlh1 rad18 strain (AID 175); settings: S. cerevisiae mlh1 rad18 strain growth inhibition, stronger effect = higher value
In short: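 Test agents were incubated with a yeast strain of defined genotype (DNA damage repair defect). Inhibition of growth was derived by comparison with vehicle-exposed cultures.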

[15] = NCI Yeast Anticancer Drug Screen. Data for the rad18 strain (AID 177); settings: S. cerevisiae rad18 mutant growth inhibition, stronger effect = higher value
In short: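 A genetically defined yeast mutant impaired in DNA damage repair was treated with test compounds, then its growth was measured against cultures receiving vehicle alone.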

[16] = at 5.0 µM (retest, dose inferred, filed as 0.5)
[17] = at 50.0 µM (retest, dose inferred, filed as 5.0)

Measured: growth inhibition

C=C1C(=O)OC2CC1C(OC(C)=O)C/C(C)=C/CC/C(C)=C\CCC2(C)O (stereo unspecified)
51% (inactive) and 97% (active): [10]; [17]
67% (inactive) and 99% (active): [8]; [17]
inactive: [1]; at 1.2 µM -5% | [1]; at 3.7 µM 1% | [1]; at 11.0 µM 15% | [1]; at 33.0 µM 33% | [2]; at 1.2 µM 3% | [2]; at 3.7 µM 11% | [2]; at 11.0 µM 13% | [2]; at 33.0 µM 30% | [3]; at 1.2 µM 15% | [3]; at 3.7 µM 42% | [3]; at 11.0 µM 40% | [3]; at 33.0 µM 31% | [3]; at 100.0 µM 18% | [4]; at 1.2 µM -14% | [4]; at 3.7 µM 3% | [4]; at 11.0 µM 13% | [4]; at 33.0 µM 28% | [5]; at 1.2 µM -3% | [5]; at 3.7 µM 9% | [5]; at 11.0 µM 17% | [5]; at 33.0 µM 40% | [6]; at 1.2 µM 11% | [6]; at 3.7 µM 17% | [6]; at 11.0 µM 23% | [6]; at 33.0 µM 37% | [7]; at 1.2 µM 5% | [7]; at 3.7 µM 17% | [7]; at 11.0 µM 31% | [7]; at 33.0 µM 44% | [9]; at 1.2 µM -17% | [9]; at 3.7 µM 9% | [9]; at 11.0 µM 20% | [9]; at 33.0 µM 13% | [10]; [16] 6% and 31% | [11]; at 1.2 µM 6% | [11]; at 3.7 µM -8% | [11]; at 11.0 µM 4% | [11]; at 33.0 µM 24% | [12]; at 1.2 µM -2% | [12]; at 3.7 µM -4% | [12]; at 11.0 µM 12% | [12]; at 33.0 µM 17% | [13]; at 1.2 µM -5% | [13]; at 3.7 µM 19% | [13]; at 11.0 µM 28% | [13]; at 33.0 µM 51% | [15]; at 1.2 µM -15% | [15]; at 3.7 µM 1% | [15]; at 11.0 µM 15% | [15]; at 33.0 µM 49%
24% (inactive) and 99% (active): [8]; [16]
24% (inactive) and 85% (active): [5]; [16]
60% (inactive) and 95% (active): [14]; [16]
36% (inactive) and 90% (active): [11]; [16]
active: [1]; at 100.0 µM 88% | [2]; at 100.0 µM 85% | [4]; at 100.0 µM 80% | [5]; at 50.0 µM 81.5% and 88.8% | [5]; at 100.0 µM 86% | [6]; [17] 79% and 99% | [6]; at 50.0 µM 81.7% and 91.2% | [6]; at 100.0 µM 89% | [7]; at 100.0 µM 87% | [8]; at 50.0 µM 71.2% and 87.9% | [9]; at 100.0 µM 85% | [10]; at 50.0 µM 78.8% and 89.3% | [11]; [17] 85% and 99% | [11]; at 50.0 µM 84.5% and 90.7% | [11]; at 100.0 µM 85% | [12]; at 100.0 µM 93% | [13]; at 100.0 µM 89% | [14]; [17] 97% | [14]; at 50.0 µM 85.5% and 86.8% | [15]; at 100.0 µM 91%
18% (inactive) and 82% (active): [6]; [16]
63% (inactive) and 98% (active): [5]; [17]

O=[N+]([O-])c1cccc2nc3ccccc3c(NCCCn3ccnc3[N+](=O)[O-])c12
inactive: [1]; at 1.2 µM 53% | [1]; at 3.7 µM 65% | [2]; at 1.2 µM -6% | [2]; at 3.7 µM 24% | [2]; at 11.0 µM 37% | [2]; at 33.0 µM 64% | [3]; at 1.2 µM 24% | [3]; at 3.7 µM 37% | [3]; at 11.0 µM 58% | [4]; at 1.2 µM 17% | [4]; at 3.7 µM 28% | [4]; at 11.0 µM 38% | [4]; at 33.0 µM 55% | [5]; at 1.2 µM 23% | [5]; at 3.7 µM 63% | [5]; [16] 24% | [6]; at 1.2 µM 29% | [6]; at 3.7 µM 55% | [6]; [16] 16% | [7]; at 1.2 µM 17% | [8]; [16] 54% | [9]; at 1.2 µM 5% | [9]; at 3.7 µM 27% | [9]; at 11.0 µM 46% | [10]; [16] 52% | [11]; at 1.2 µM -15% | [11]; at 3.7 µM -12% | [11]; [16] 11% | [11]; at 11.0 µM 11% | [11]; at 33.0 µM 51% | [11]; at 50.0 µM 58.4% | [12]; at 1.2 µM -16% | [12]; at 3.7 µM -9% | [12]; at 11.0 µM 19% | [14]; [16] 26%
active: [1]; at 11.0 µM 86% | [1]; at 33.0 µM 94% | [1]; at 100.0 µM 97% | [2]; at 100.0 µM 86% | [3]; at 33.0 µM 83% | [3]; at 100.0 µM 90% | [4]; at 100.0 µM 82% | [5]; at 11.0 µM 86% | [5]; at 33.0 µM 94% | [5]; [17] 94% | [5]; at 50.0 µM 80% | [5]; at 100.0 µM 96% | [6]; at 11.0 µM 88% | [6]; at 33.0 µM 96% | [6]; [17] 98% | [6]; at 50.0 µM 87.5% | [6]; at 100.0 µM 97% | [7]; at 3.7 µM 73% | [7]; at 11.0 µM 95% | [7]; at 33.0 µM 97% | [7]; at 100.0 µM 98% | [8]; [17] 94% | [8]; at 50.0 µM 85% | [9]; at 33.0 µM 82% | [9]; at 100.0 µM 92% | [10]; [17] 97% | [10]; at 50.0 µM 87.4% | [11]; [17] 78% | [11]; at 100.0 µM 88% | [12]; at 33.0 µM 74% | [12]; at 100.0 µM 88% | [14]; [17] 98% | [14]; at 50.0 µM 79.2% | [15]; at 1.2 µM 90% | [15]; at 3.7 µM 94% | [15]; at 11.0 µM 95% | [15]; at 33.0 µM 96% | [15]; at 100.0 µM 96%
